USP1 inh – Inhibitors of USP1/UAF1: Primary Screen | Ubiquitin carboxyl-terminal hydrolase 1 (Homo sapiens), O94782 | recombinant USP1/UAF1, Ub-Rhodamine cleavage fluorescence | Potency, µM (top dose mostly 57.1 µM), for the others: at the highest dose activity change, negative = inhibition, hits mostly inhibitors | hit rate 0.23% among 390,000 | AID 743255, 2014; active means well fitted inhibition curve with a large enough effect; inconclusive means small, poorly fitted or top-dose-only effect; inactive means no such curve, though single readings can be large or run the other way; further: potency means the concentration at half of the fitted maximal effect; nearly all actives have a fitted effect of over 60% in size
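USP1/UAF1 complex at 1 nM was preincubated with compound for 15 min at room temperature, then Ub-Rho substrate (150nM final) was added. Fluorescence (480/540 nm) was read kinetically, 6 reads every 60 seconds.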
KCNH2 3.1 block – qHTS for Inhibitors of KCHN2 3.1: Mutant qHTS; U2OS KCNH2 3.1, thallium flux FluxOr; stronger effect = lower value; activity change, % (tested at about 1.8 µM); Potassium voltage-gated channel subfamily H member 2, brain isoform KCNH2 3.1 (human); hit rate 0.95% among 340,000;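 active means maximum activity change below -70%; inconclusive means maximum activity change from -70% to -50%; inactive means maximum activity change above -50%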;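 further: thallium influx rate constant from kinetic fluorescence after stimulation buffer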
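We transduce U2OS cells with the mutant 3.1 virus, culture them overnight, load FluxOr with Red40 quencher for 45 min, then add stimulation buffer and read kinetically for 2 min to derive a normalized rate constant.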
hERG WT inh – qHTS for Inhibitors of KCHN2 3.1: Wildtype qHTS | Voltage-gated inwardly rectifying potassium channel KCNH2 (Homo sapiens), Q12809 | U2OS, BacMam KCNH2, thallium flux FluxOr; stronger effect = lower value | activity change, % at 1.84 µM | hit rate 0.37% among 340,000;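 active means maximum activity change below -70%; inconclusive means maximum activity change between -70% and -50%; inactive means maximum activity change above -50%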
Target sequence (Q12809 whole entry, looked up): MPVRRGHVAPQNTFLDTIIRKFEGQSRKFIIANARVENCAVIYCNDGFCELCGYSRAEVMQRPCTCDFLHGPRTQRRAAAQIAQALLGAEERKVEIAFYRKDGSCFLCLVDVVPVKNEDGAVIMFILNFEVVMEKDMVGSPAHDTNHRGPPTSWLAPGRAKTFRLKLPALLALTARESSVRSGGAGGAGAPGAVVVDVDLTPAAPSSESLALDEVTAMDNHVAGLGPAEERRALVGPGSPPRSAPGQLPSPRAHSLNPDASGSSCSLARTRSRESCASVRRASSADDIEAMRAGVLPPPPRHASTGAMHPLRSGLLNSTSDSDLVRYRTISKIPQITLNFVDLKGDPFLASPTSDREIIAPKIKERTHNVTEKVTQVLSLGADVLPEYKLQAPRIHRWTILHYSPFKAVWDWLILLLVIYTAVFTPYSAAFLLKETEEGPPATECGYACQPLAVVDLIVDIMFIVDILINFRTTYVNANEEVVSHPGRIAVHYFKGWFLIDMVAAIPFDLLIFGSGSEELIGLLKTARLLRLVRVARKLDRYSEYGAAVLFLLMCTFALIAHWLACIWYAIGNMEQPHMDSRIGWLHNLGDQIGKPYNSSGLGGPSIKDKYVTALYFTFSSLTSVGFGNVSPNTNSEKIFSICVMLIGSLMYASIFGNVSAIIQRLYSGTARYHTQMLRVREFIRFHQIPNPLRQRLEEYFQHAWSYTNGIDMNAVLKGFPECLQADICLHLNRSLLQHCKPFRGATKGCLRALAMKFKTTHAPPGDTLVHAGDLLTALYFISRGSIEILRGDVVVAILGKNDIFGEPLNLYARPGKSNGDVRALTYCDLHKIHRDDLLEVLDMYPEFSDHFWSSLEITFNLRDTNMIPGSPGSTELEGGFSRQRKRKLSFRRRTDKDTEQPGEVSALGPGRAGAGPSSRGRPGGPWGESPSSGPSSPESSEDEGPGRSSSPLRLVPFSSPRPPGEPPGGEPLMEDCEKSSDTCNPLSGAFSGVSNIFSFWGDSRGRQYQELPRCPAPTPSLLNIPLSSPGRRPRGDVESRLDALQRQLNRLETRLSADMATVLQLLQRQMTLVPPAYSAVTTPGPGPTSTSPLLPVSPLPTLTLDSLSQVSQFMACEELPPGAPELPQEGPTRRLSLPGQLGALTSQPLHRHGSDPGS
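U2OS cells were transduced with wild-type KCNH2 virus (2.03 x 10^8 / mL) for 4 h at room temperature, then cultured overnight at 37 C. Thallium flux was read with FluxOr dye. Rate constants were normalized to DMSO controls.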
Giardia killer – Small Molecules that selectively kill Giardia lamblia: qHTS. Giardia lamblia trophozoite viability. activity change, % at 7.66 µM, hits read low. hit rate 0.15% among 340,000. AID 540267, 2011; in the data active means activity change below about -80%; inconclusive means between about -30% and that limit;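 further: parasites exposed to compound for two days anaerobically before the ATP read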
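Killing of trophozoites was scored by loss of ATP luminescence after a 48 hrs anaerobic exposure to compounds at 37 deg C, using 100 cells per well.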
FBPA coupling cs – qHTS Assay for Inhibitors of Fructose-1,6-bisphosphate Aldolase from Giardia Lamblia: Coupling assay counterscreen | coupling enzyme system counterscreen, AmpLite Red fluorescence | activity change, negative = inhibition, % at 58.2 µM, hits read low | hit rate 0.67% among 290,000 | AID 2472, 2010; in the data active means activity change below about -30%
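First, compound is pin-transferred into glyceraldehyde-3-phosphate coupling-enzyme reagent at 57.5 uM final and held 10 min at RT. Next, substrate, coupling system and AmpLite Red are added. After 20 min RT, fluorescence (525/598 nm) is read.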
* hit, by the source's call; ? = inconclusive; · = no result shown. Compounds with a hit are over-represented: about 1.7% of the library has one in this group of screens. On the % scale 0 is the no-effect control and ±100 the full control effect.

SMILES	USP1 inh	KCNH2 3.1 block	hERG WT inh	Giardia killer	FBPA coupling cs
COc1ccc2c(Sc3ccc(C)cc3)c(C(=O)NCc3ccc(F)cc3)[nH]c2c1	6%	·	·	·	·
N#C/C(=C/c1ccc(N2CCCCC2)o1)C(=O)Nc1ccc2ccccc2c1	34%	-72*	-45	-22	0
O=C(NC(=S)NC1CCS(=O)(=O)C1)c1ccccc1 (configuration not stated)	-19%	-3	-10	2	·
CCN(CC)C(=O)Cn1c(=O)cc(C)c2c(C)nn(-c3ccc(C)cc3)c21	-9%	·	·	·	·
O=C(NCCCn1ccnc1)c1noc2c1CCc1ccccc1-2	-23%	2	-2	15	-44*
Cn1nnnc1SCc1ccc(F)cc1	0%	-5	-26	1	4
N=c1c(C(=O)NCc2ccco2)cc2c(=O)n3ccccc3nc2n1Cc1ccc(Cl)cc1	-20%	-80*	-44	17	-9
Cc1cccc(CCN2C(N(C)C)=NC[C@@H]2Cc2ccccc2)c1	11%	-48	28	1	·
COc1ccc(C(=O)NC(=S)N2CC(C)OC(C)C2)cc1 (configuration not stated)	-3%	-5	-13	-3	1
CC(C)Oc1ccc(CN2CCC(n3nccc3NC(=O)CCc3ccccc3)CC2)cc1	-5%	-106*	-32	-9	0
Cc1ccc2cc(CCNS(=O)(=O)c3ccc(Cl)cc3)c(=O)[nH]c2c1C	-12%	-4	-5	12	2
CC1(C)OC(=O)C2(Cc3ccccc3N3CCC(c4ccccc4)CC32)C(=O)O1 (configuration not stated)	·	·	·	-14	·
CC(C)Oc1cccc(C(=O)C2CCCN(Cc3cccn3-c3ccccn3)C2)c1 (configuration not stated)	-13%	-81*	?	4	5
CC(=O)C1=C(C)OC(N)=C(C#N)C1c1cccc2ccccc12 (configuration not stated)	-15%	8	0	-2	-34*
O=C(NCCc1ccccc1C(F)(F)F)c1cc(COc2ccccc2)on1	-28%	-111*	-18	·	·
COc1ccc(OC)c(C2C(C#N)=C(N)Oc3c2c(C)nn3-c2cccc(Cl)c2)c1 (configuration not stated)	-4%	-94*	4	-12	2
N#CC1=C(N)C2=C(N3CCCCC3)CCCC2C1(C#N)C#N (configuration not stated)	-5%	-4	4	-13	-14
COc1cc(NCc2ccccc2)c2ncn(C(C)C)c2c1	?	-13	-3	-17	·
CCOc1cc(CNC(=O)NC2COc3ccc(OC)cc3C2)cc(OCC)c1OCC (configuration not stated)	-9%	·	·	·	·
CCN(CC)c1ccc(/C=C(/C#N)C(=O)NCc2ccccc2)o1	32µM*	·	-6	-8	0
COc1cccc(C(=O)NCCc2sc(-c3cccc(C)c3)nc2C)c1	-19%	·	·	·	·
COc1ccccc1-n1cnc2cc(C(=O)NC3CCCC3)ccc21	1%	-91*	-14	30	-1
O=C(NCCCCNC(=O)C1CCCC1)C1CCCC1	-13%	4	-265*	-12	2
Cc1cc(C)nc(N/N=C/C(Cl)=C/c2ccccc2)n1	-21%	-83*	7	-5	2
COc1ccc(C(OCC(O)CNCCc2ccccc2)c2ccc(OC)cc2)cc1 (configuration not stated)	-2%	-19	26	-8	4
COC(=O)c1sc(NC(=O)COc2ccccc2C)nc1C	-13%	-7	-4	19	-2
CCN(CC)c1ccc(/C=C(/C#N)C(=O)NC(C)C)o1	25µM*	-16	-10	7	1
Cc1ccccc1NC1=NS(=O)(=O)c2ccccc21	?	1	-285*	-6	2
Cc1cc(OCC(=O)N2CCc3ccccc3C2)c2c(-c3ccccc3)cc(=O)oc2c1	-19%	-21	-203*	-10	7
